In PubChem BioAssay (EPA / NIEHS):
The source made the active and inactive calls. The calls were made as follows: active = hit-call score of the fitted dose curve at least 0.9, where 1 is the maximum; inactive = score below 0.9.

Read-out: urokinase plasminogen activator (uPA), PLAU (gene 5328)
Test: BSK_KF3CT_uPA: BioMAP Diversity Plus: KF3CT Assay for urokinase plasminogen activator (uPA) Biomarker Activity (AID 2283075)
Details: primary human keratinocytes with fibroblasts; actives raise or lower the signal
Protocol: BSK_KF3CT is a cell-based, multiplexed-readout assay that uses keratinocytes and foreskin fibroblasts, a human skin primary cell co-culture, with measurements taken at 24 hours after chemical dosing in a 96-well plate.BSK_KF3CTA is an assay component measured in the BSK_KF3CT assay. It measures uPA antibody related to regulation of gene expression using ELISA technology.Data from the assay component BSK_KF3CTA was analyzed into 1 assay endpoint. This assay endpoint, BSK_KF3CTA, was analyzed with bidirectional fitting relative to DMSO as the negative control and baseline of activity. Using a type of binding reporter, gain or loss-of-signal activity can be used to understand changes in the signaling as they relate to the gene PLAU. Furthermore, this assay endpoint can be referred to as a primary readout, because this assay has produced multiple assay endpoints where this one serves a signaling function. To generalize the intended target to other relatable targets, this assay endpoint is annotated to the protease intended target family, where the subfamily is serine protease.
The levels of cell surface (or secreted, indicated by the prefix "s") biomarker endpoints were measured by ELISA. Overt cytotoxicity to cells in confluent adherent cultures (all systems other than the BT system) was assessed by measuring total protein levels using sulforhodamine B (SRB) staining in parallel cultures at the time of biomarker measurements, indicated as SRB endpoints. For proliferation assays for adherent cell types, individual cell types are cultured at sub-confluence and relative cell numbers quantified by SRB staining at time points optimized for each system (48 h: 3C and CASM3C systems; 72 h: BT and HDF3CGF systems; 96 h: SAg system). SRB was performed by staining cells with 0.1% SRB after fixation with 10% TCA and reading wells at 560 nm.Viability and proliferation of PBMC (T cells) was quantified by Alamar Blue reduction for the SAg and BT systems. For PBMC viability (referred to as PBMC Cytotoxicity within the assay endpoint names), cells were plated (75,000/well in a 96-well plate) and then chemical samples added for 1 h before addition of activators, SEB and TSST-1 (20 ng/mL final concentration each). Cells were incubated for 90 h. Then, Alamar Blue (20 uL/well) (Invitrogen, Cat DAL1100) was added for 6 h, and the plates were read with a fluorescence microplate reader at 546/580 nm (excitation/emission). For PBMC proliferation, cells were plated and activated as above but incubated for only 16 h prior to addition of Alamar Blue. Plates were read after 6 h.

Compound	outcome	AC50
CCOC(=O)CCC(=O)OCC	inactive	
Cc1cc(=O)[nH]c(=S)[nH]1	inactive	
CCOc1ccc2c(c1)C(C)=CC(C)(C)N2	inactive	
FC(F)(F)C(F)(F)C(F)(F)C(F)(F)C(F)(F)C(F)(F)CCI	inactive	
Oc1ccc2ccccc2c1N=Nc1ccccc1	inactive	
NS(=O)(=O)c1cc2c(cc1Cl)NCNS2(=O)=O	inactive	
Nc1ccc(S(=O)(=O)c2ccc(N)cc2)cc1	inactive	
COCCOCCOC	inactive	
CCc1c(C(=O)NN2CCCCC2)nn(-c2ccc(Cl)cc2Cl)c1-c1ccc(Br)cc1		7.27 µM (active)
O=c1[nH]cc(F)c(=O)[nH]1	inactive	
Cc1cccc([N+](=O)[O-])c1C	inactive	
CC=Cc1ccc(O)c(OC)c1	inactive	
CNC(=O)[C@H]1O[C@@H](n2cnc3c(NCc4cc(Cl)ccc4OCc4cc(C)no4)ncnc32)[C@H](O)[C@@H]1N	inactive	
C[Si]1(C)O[Si](C)(C)O[Si](C)(C)O[Si](C)(C)O1	inactive	
COC(=O)c1ccc(O)cc1	inactive	
C1CCC(SSC2CCCCC2)CC1	inactive	
CN1CCCC1=O	inactive	
Cc1c(C(=O)O)c(O)cc2c1C(=O)c1c(O)c([C@@H]3O[C@H](CO)[C@@H](O)[C@H](O)[C@H]3O)c(O)c(O)c1C2=O	inactive	
C[C@]12C=CC(=O)C=C1CC[C@@H]1[C@@H]2C(=O)C[C@@]2(C)[C@H]1CC[C@]2(O)C(=O)CO	inactive	
CC1(C)CC(N=C=O)CC(C)(CN=C=O)C1 (stereo not given)	inactive	

Compound	outcome	AC50
C=CCOC(=O)c1ccccc1C(=O)OCC=C	inactive	
O=C(OCCCCCOC(=O)c1ccccc1)c1ccccc1	inactive	
Cc1ccc(C)c(O)c1C	inactive	
COc1cc(S(=O)(=O)O)c(C)cc1N=Nc1c(O)ccc2cc(S(=O)(=O)O)ccc12	inactive	
Cc1ccc2ncccc2c1	inactive	
CCCCCCCCCCCC(=O)OC	inactive	
NC(=O)Cn1c(=O)cc(CCN2CCN(c3nccc4sccc34)CC2)c2ccc(F)cc21	inactive	
CC1=C(/C=C/C(C)=C/C=C/C(C)=C/CO)C(C)(C)CCC1	inactive	
COc1ccc(S(=O)(=O)N2C(=O)[C@@](c3ccccc3OC)(N3C[C@H](O)C[C@H]3C(=O)N(C)C)c3cc(Cl)ccc32)c(OC)c1	inactive	
COc1ccc2c(c1)c(CC(=O)O)c(C)n2C(=O)c1ccc(Cl)cc1	inactive	
CC(=O)OCCOCCOCCOC(C)=O	inactive	
NCC1(Cc2noc(=O)[nH]2)CCCCC1	inactive	
CC(C)(C)c1cc(O)c(C(C)(C)C)cc1O	inactive	
CCCCc1ccc2c(n1)[C@@H](c1ccc(OC)cc1C[C@H](C)C(=O)O)[C@H](C(=O)O)[C@H]2c1ccc2c(c1)OCO2	inactive	
CCCc1cc(=O)[nH]c(=S)[nH]1	inactive	
OC[C@@H](O)[C@@H](O)[C@H](O)[C@H](O)CO	inactive	
CC(C)c1ccc(C(=O)N=C(N)N)cc1S(C)(=O)=O	inactive	
CCOC(=O)C(C)(C)Oc1ccc(Cl)cc1	inactive	
Cc1oc(-c2ccccc2)nc1CCOc1cccc2c1ccn2CCC(=O)O	inactive	
CCCCCCOCCO	inactive	
